In the assay the test system is H1299. In words: difference in mean normalized H2B-mRuby nuclear fluorescence intensity relative to DMSO control (normalized intensity difference (DMSO = 0)); higher = stronger increase in transgene reporter fluorescence. The following applies: 24 h. As for the experimental part: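 Cancer cell lines stably expressing H2B-mRuby2 from a lentiviral PGK promoter were treated with each drug for 24 h and imaged on a Leica DMI8 (ex 541-551 / em 565-605 nm). Nuclei were segmented in CellProfiler. The value is the difference in mean per-nucleus normalized H2B-mRuby intensity versus DMSO-treated cells (about 3 repeats x 4 fields). Doxorubicin is itself fluorescent. Dasatinib is in nM.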

Turning to `C=CCn1c(=O)c2cnc(Nc3ccc(N4CCN(C)CC4)cc3)nc2n1-c1cccc(C(C)(C)O)n1` (concentration unit: uM), the difference was 0.0483 (concentration: 0.1); 0.108 (concentration: 0.5); 0.027 (concentration: 1); -0.00187 (concentration: 2.5); -0.0335 (concentration: 5).

Regarding `COc1cc(Nc2c(C#N)cnc3cc(OCCCN4CCN(C)CC4)c(OC)cc23)c(Cl)cc1Cl` (concentration unit: uM), the difference (concentration: 0.25) was -0.202; the difference (concentration: 1) was -0.134; the difference (concentration: 2.5) is -0.0971; the difference (concentration: 5) is -0.166; the difference (concentration: 20) was -0.0502.

`COc1cc([C@@H]2c3cc4c(cc3[C@@H](O[C@@H]3O[C@@H]5CO[C@@H](C)O[C@H]5[C@H](O)[C@H]3O)[C@H]3COC(=O)[C@H]23)OCO4)cc(OC)c1O` (concentration unit: uM) showed a difference (concentration: 0.5) of 0.147; a difference (concentration: 1) of 0.0921; a difference (concentration: 2.5) of 0.108; a difference (concentration: 5) of 0.206; a difference (concentration: 10) of 0.153; a difference (concentration: 20) of 0.189.

In the case of `O=C(c1cc(Cc2n[nH]c(=O)c3ccccc23)ccc1F)N1CCN(C(=O)C2CC2)CC1` (concentration unit: uM), the difference is -0.0151 (concentration: 1); -0.0147 (concentration: 2.5); 0.0174 (concentration: 5); 0.0357 (concentration: 10); 0.0633 (concentration: 25).

For `CNC(=O)c1cc(Oc2ccc(NC(=O)Nc3ccc(Cl)c(C(F)(F)F)c3)cc2)ccn1` (concentration unit: uM), the difference is 0.0342 (concentration: 1); -0.0184 (concentration: 2.5); -0.0837 (concentration: 5); -0.0051 (concentration: 10); -0.155 (concentration: 25).

For the compound `COC1=C2C[C@@H](C)C[C@H](OC)[C@H](O)[C@@H](C)/C=C(\C)[C@H](OC(N)=O)[C@@H](OC)/C=C\C=C(/C)C(=O)NC(=CC1=O)C2=O` (concentration unit: nM), the difference is -0.0197 (concentration: 5); 0.305 (concentration: 25); 0.532 (concentration: 50); 0.567 (concentration: 100); 0.435 (concentration: 500).

With `COc1cc(Nc2ncc3c(n2)-c2ccc(Cl)cc2C(c2c(F)cccc2OC)=NC3)ccc1C(=O)O` (concentration unit: nM), the difference is, setting by setting: (concentration: 10) -0.0235; (concentration: 50) -0.0295; (concentration: 250) 0.00737; (concentration: 500) 0.159; (concentration: 1000) 0.136.

For the compound `Cc1[nH]c2ccccc2c1CCNCc1ccc(/C=C/C(=O)NO)cc1` (concentration unit: nM), the difference reads like this: (concentration: 10) 0.43; (concentration: 25) 0.738; (concentration: 50) 0.733; (concentration: 100) 0.864; (concentration: 250) 0.886; (concentration: 500) 0.923.

Source of the values: the supplement of paper PMC11026393.
